Screening data (PubChem BioAssay)
Sm TGR inh: inhibitors of Schistosoma mansoni thioredoxin glutathione reductase; purified TGR, DTNB reduction, TNB absorbance 405 nm; Potency, µM (titrated, usually from 114 µM), inactives show at the top dose activity change, negative = inhibition, actives largely listed as inhibitors; hit rate 3% among 360,000; AID 485364; also: potency is read from the fitted curve at half-maximal effect; % is scaled to controls: 0 for no effect and ±100 for the full control effect; nearly all actives have a fitted effect of over 60% in size
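Kinetic colorimetric format: TGR-catalysed, NADPH-driven DTNB reduction monitored via TNB absorbance. Enzyme dispensed at 20 nM; compound exposure 15 min at room temperature before reaction start.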
Pf growth 96h: P. falciparum growth inhibition at 96 hours | Potency, µM (highest dose often 28.7 µM), for inactives: at the top dose activity change, negative = inhibition, most hits filed as inhibitors | AID 504834 | hit rate 6.9% among 320,000 | P. falciparum luciferase reporter growth, 96 h; also: potency is read from the fitted curve at half-maximal effect; % is scaled to controls: 0 for no effect and ±100 for the full control effect
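Cell-based qHTS: luciferase-tagged P. falciparum in erythrocytes (2% hematocrit, 0.05% parasitemia final) incubated with compounds for 96 hours, 37 C, 5% CO2; luciferase detection reagent then added and luminescence measured.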
SARS PLpro yeast: inhibitors of SARS-CoV papain-like protease in yeast | hit rate 0.19% among 330,000 | AID 485353 | S. cerevisiae expressing SARS-CoV PLpro, growth rescue | Potency, µM (series often up to 32.9 µM), without a hit: top-dose activity, positive = growth rescue, usual class: activators; calls by dose curve; also: potency is read from the fitted curve at half-maximal effect; 0% is about no effect; nearly all actives have a fitted effect of over 55% in size
HCMV antiviral: blocks human cytomegalovirus replication; HFF cells, HCMV-luciferase reporter, 72 h; active compounds read low; activity change, negative = inhibition, % at 57.5 µM; hit rate 4.5% among 410,000; in the data active = activity change below about -60%; inconclusive = no clear call, values can overlap the other calls; inactive = above about -39%; also: % is scaled to controls: 0 for no effect and ±100 for the full control effect
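Luciferase read-out from HCMV-luciferase-infected HFFs (MOI 1 PFU/cell) 72 h post infection at 37C; compounds added after 16 h cell attachment; activity normalized between buffer-only basal and Salinomycin (10uM) inhibitor controls.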
HCV inh: blocks hepatitis C virus; Huh7.5.1 HCVcc-Cre infection, luciferase reporter, 44 h; Potency, µM (top dose mostly 41.8 µM), without a hit: top-dose activity change, negative = inhibition, most hits filed as inhibitors; hit rate 3.4% among 340,000; also: potency is read from the fitted curve at half-maximal effect; % is scaled to controls: 0 for no effect and ±100 for the full control effect
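Luciferase read-out (15 sec integration) after a 15 min room-temperature substrate step quantifies HCVcc-Cre infection. Cells, 1,000 per well, had compound added 4 h post-plating, then virus at ~0.5 moi, and were cultured 44 h.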
Pf growth 48h: P. falciparum growth inhibition at 48 hours (one generation); Potency, µM (highest dose often 28.7 µM), for inactives: top-dose activity change, negative = inhibition, actives largely listed as inhibitors; hit rate 5.9% among 310,000; P. falciparum luciferase growth in erythrocytes, 48 h; also: potency is read from the fitted curve at half-maximal effect; % is scaled to controls: 0 for no effect and ±100 for the full control effect
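Cell-based growth assay: transgenic P. falciparum expressing firefly luciferase, cultured in red cells within RPMI 1640 containing 0.5% w/v Albumax, 24 mM bicarbonate and gentamycin. A drop in luciferase activity indicates inhibition.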
An asterisk follows results filed as active; ? = inconclusive; . = no result shown; [ ] = remark or other dose. Most compounds without a hit are left out; they make up all but 15% or so of the library. Unless noted, calls follow the shape of the dose curve; as a rule, active = well fitted curve in the direction sought with a large enough effect; inconclusive = small, poorly fitted or top-dose-only effect, or another doubt; inactive = no such curve, though single readings can be large; an effect the other way counts as inactive or inconclusive.

SMILES	Sm TGR inh	Pf growth 96h	SARS PLpro yeast	HCMV antiviral	HCV inh	Pf growth 48h
COc1ccc(S(=O)(=O)N2CCOCC2)cc1NC(=O)CSc1nnnn1C1CC1	-32%	-29%	10%	-60*	-1%	3%
COc1ccc(CCNC(=O)/C=C/c2ccco2)cc1OC	11µM*	?	7%	-1	-13%	12%
Cc1ccc(/C=C/C(=O)NCCc2c[nH]c3ccccc23)o1	14µM*	10%	-1%	-27	?	-8%
Cc1csc2nc(O)c(C(=O)NCCC3=CCCCC3)c(=O)n12	3%	?	0%	-13	-2%	10µM*
CCN(CC(=O)NCc1cccs1)C(=O)c1ccc(OC)c(OC)c1	-1%	15%	-2%	-9	5%	1%
COc1cc2c(cc1OC)C(c1ccccc1)CN(C)CC2 (stereo not given)	.	15µM*	.	.	.	?
O=C(O)CCCCCNC(=O)CCn1cnc2ccccc2c1=O	3%	-81%	2%	37	17%	42%
CCOC(=O)c1ccc(N2C(=O)CC(N3CCC(Nc4ccc(F)cc4)CC3)C2=O)cc1 (stereo not given)	56µM*	12%	-27%	20	-13%	.
O=[N+]([O-])c1ccc(S(=O)(=O)c2ccccc2)nc1	0.32µM*	1.7µM*	-13%	-98*	?	2.9µM*
O=C(c1ccc(-c2nc3ccccc3s2)o1)N1CCN(c2ccccc2O)CC1	-1%	5.2µM*	-13%	-26	?	?
CC(Cc1ccc(Cl)cc1)N1CCC(n2nccc2NC(=O)C2CCCC2)CC1 (stereo not given)	9%	?	2%	-34	?	10µM*
COc1cccc(C(=O)N2CC(=O)Nc3ccc(C)cc3C2c2ccc(F)cc2)c1OC (stereo not given)	-12%	.	.	16	.	.
CCOc1cc(-c2cc(-c3ccccc3)nc(N)c2C#N)ccc1O	-6%	?	-3%	63	-26%	.
O=C(N=C1SC2CS(=O)(=O)CC2N1c1ccccc1Cl)C1CCCO1 (stereo not given)	3%	32%	-3%	-4	5%	-3%
O=C(CCc1nc2ccccc2c(=O)[nH]1)N1CCN(S(=O)(=O)c2ccc(F)cc2)CC1	0%	?	0%	22	-8%	?
COc1ccc(CCNC(=O)c2ccc3c(c2)N(Cc2ccc(C)cc2)CCS3)cc1OC	2%	-21%	-4%	-32	8.9µM*	10µM*
CCCc1nc2oc3c(OC)ncnc3c2c2c1COC(C)(C)C2	-13%	6.6µM*	2%	-35	?	.
Cc1nc(C2CCC3C4CCC5=CC(=O)CC[C@]5(C)C4CC[C@]23C)cs1 (stereo not given in full)	-1%	-13%	1%	-91*	.	-6%
C[C@H](CO)N1C[C@H](C)[C@H](CN(C)S(=O)(=O)c2ccc(Cl)cc2)OCc2ccccc2-c2c(n(C)c3ccccc23)C1=O	.	.	.	-68*	.	.
CN(CC(=O)NCc1ccc(Cl)cc1)S(=O)(=O)c1cccc2cccnc12	4%	50%	3%	-33	-10%	.
COc1ccc(S(=O)(=O)N(C)CC(=O)Nc2ccc(C(F)(F)F)cc2)cc1Cl	0%	?	-3%	6	?	.
Cc1ccc(C)n1-c1ccc(-c2ccnc(N)n2)cc1	25µM*	?	4%	-66*	-9%	?
COc1ccc(N2CN=C3SCC(=O)N3C2)cc1	-32%	8%	11%	29	3%	15%
CCn1c(=NC(=O)CS(=O)(=O)c2ccc(C)cc2)sc2cccc(OC)c21	0%	?	-4%	-62*	?	?
CCOCCCNC(=O)c1c[nH]c2ccc(S(=O)(=O)N(C)c3ccc(Cl)cc3F)cc2c1=O	-3%	.	.	-21	.	.
O=C(Nc1ccccc1N1CCCC1)C1CCN(S(=O)(=O)c2ccccc2)CC1	-5%	-12%	-6%	-39	9%[8.37 µM]	-18%
Cc1cc(OCC(O)CN2CCN(CCO)CC2)ccc1C(C)C (stereo not given)	-4%	9.3µM*	-7%	-19	-14%	-9%
CN1CCc2c(sc(NC(=O)c3cc(Cl)sc3Cl)c2C(N)=O)C1	-21%	?	2%	3	13µM*	?
